Bioassay records from PubChem BioAssay.
Compounds with a hit are over-represented: about 1.3% of the library has one in this group of screens.
EPAC2 antag: EPAC2 (human) antagonism. Q8WZA2. EPAC2 GEF exchange of Rap1B-BODIPY-GDP, fluorescence. Potency, µM (series often up to 114 µM), for the others: at the top dose activity, negative = inhibition, usual class: inhibitors. 360,000 tested, 0.18% active. AID 720708; note: % is set by controls: 0 for no effect and ±100 for the full control effect; nearly all actives have a fitted effect of over 45% in size
12-LOX inh: blocks human arachidonate 12S-lipoxygenase; P18054; Potency, µM (top dose mostly 108 µM), for inactives: top-dose activity change, negative = inhibition, actives largely listed as inhibitors; purified 12hLO, xylenol orange hydroperoxide absorbance; 580,000 tested, 1.1% active; note: % is set by controls: 0 for no effect and ±100 for the full control effect
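Hydroperoxide product was detected by ferrous iron/xylenol orange as the 573 to 405 nm absorbance ratio. Arachidonic acid at 40 uM (final) was turned over for 30 min at room temperature by 150 nM human 12hLO, pH 7.0 Hepes buffer, after 15 min compound preincubation.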
EPAC1 antag: antagonists of human EPAC1. EPAC1 GEF assay, Rap1b-BODIPY-GDP exchange fluorescence. 360,000 tested, 0.14% active. O95398. AID 720709. Potency, µM (highest dose often 115 µM), inactives show at the highest dose activity change, negative = inhibition, hits mostly inhibitors;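 note: plate controls were vehicle for no effect and positive control for full effect; nearly all actives have a fitted effect of over 50% in size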
Target sequence (O95398 whole entry, looked up): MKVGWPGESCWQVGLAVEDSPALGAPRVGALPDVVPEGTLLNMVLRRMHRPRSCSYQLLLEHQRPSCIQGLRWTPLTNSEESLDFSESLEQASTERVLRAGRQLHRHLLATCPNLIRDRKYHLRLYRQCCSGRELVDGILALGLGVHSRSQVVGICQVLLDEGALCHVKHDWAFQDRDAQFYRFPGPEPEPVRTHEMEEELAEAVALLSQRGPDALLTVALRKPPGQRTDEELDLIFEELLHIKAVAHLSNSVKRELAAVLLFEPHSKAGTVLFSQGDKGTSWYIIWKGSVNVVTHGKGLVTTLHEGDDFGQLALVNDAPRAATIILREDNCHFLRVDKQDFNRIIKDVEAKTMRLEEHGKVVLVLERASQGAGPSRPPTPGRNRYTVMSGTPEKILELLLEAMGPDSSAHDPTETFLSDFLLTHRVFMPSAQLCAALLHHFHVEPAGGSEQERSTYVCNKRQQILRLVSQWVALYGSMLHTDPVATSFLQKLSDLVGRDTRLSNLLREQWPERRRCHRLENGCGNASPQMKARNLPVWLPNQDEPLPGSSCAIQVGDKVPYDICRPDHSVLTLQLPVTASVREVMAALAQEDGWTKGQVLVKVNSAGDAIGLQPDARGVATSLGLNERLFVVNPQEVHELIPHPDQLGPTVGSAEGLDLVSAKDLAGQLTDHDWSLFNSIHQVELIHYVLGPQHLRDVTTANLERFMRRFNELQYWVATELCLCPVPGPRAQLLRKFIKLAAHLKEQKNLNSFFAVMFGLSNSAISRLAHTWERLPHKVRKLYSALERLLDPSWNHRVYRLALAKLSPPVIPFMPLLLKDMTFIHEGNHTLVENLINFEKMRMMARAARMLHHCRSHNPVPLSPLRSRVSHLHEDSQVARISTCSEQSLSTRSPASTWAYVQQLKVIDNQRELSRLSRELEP
USP1-UAF1 inh: inhibitors of human USP1/UAF1 deubiquitinase | recombinant USP1/UAF1, Ub-Rhodamine cleavage fluorescence | AID 743255 | Potency, µM (series often up to 57.1 µM), for the others: at the top dose activity change, negative = inhibition, most hits filed as inhibitors | 390,000 tested, 0.23% active; note: % is set by controls: 0 for no effect and ±100 for the full control effect; nearly all actives have a fitted effect of over 60% in size
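USP1/UAF1 complex (1 nM) preincubated 15 min at room temperature with compound, then Ub-Rho substrate (150 nM final) added. Kinetic fluorescence at 480/540 nm over 6 reads at 60 s intervals; 50 mM HEPES pH 7.8, 0.5 mM EDTA, 0.1 mg/ml BSA, 1 mM TCEP, 0.01% Tween-20.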
EPAC2 ag: activates human EPAC2 exchange factor; Potency, µM (highest dose often 154 µM), inactives show at the highest dose activation, actives largely listed as activators; EPAC2 activation, biochemical qHTS; response scale: 100% = 6.5 mM cAMP response; AID 720711; 360,000 tested, 0.079% active; note: nearly all actives have a fitted effect of over 50% in size
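Setup: EPAC2 100 nM, labeled Rap1B complex 250 nM, free GDP 50 uM. Compound titrations pinned in, brief spin, 5 min room temperature incubation. Kinetic fluorescence read over 30 min, normalized to 6.5 mM cAMP.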
EPAC1 agonist: EPAC1 (human) agonism | Potency, µM (series often up to 154 µM), inactives show at the top dose activation, usual class: activators | 360,000 tested, 0.073% active | O95398 | EPAC1 agonist qHTS, biochemical assay; response scale: 100% = response to 6.5 mM cAMP; note: nearly all actives have a fitted effect of over 60% in size
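Multi-concentration qHTS readout: loss of Rap1B-bound BODIPY-GDP fluorescence driven by 100 nM EPAC1 with excess GDP (50 uM), monitored kinetically at room temperature; agonist response expressed relative to 6.5 mM cAMP.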
An asterisk follows results filed as active; u = inconclusive; x = no result shown. Calls come from the whole dose curve; as a rule, active = well fitted curve in the direction sought with a large enough effect; inconclusive = small, poorly fitted or top-dose-only effect, or another doubt; inactive = no such curve, though single readings can be large; an effect the other way counts as inactive or inconclusive. Potency is the fitted concentration of half-maximal effect.

SMILES | EPAC2 antag | 12-LOX inh | EPAC1 antag | USP1-UAF1 inh | EPAC2 ag | EPAC1 agonist
O=C(CSc1nc2ccccc2o1)NCc1ccc2c(c1)OCO2 | 22µM* | 16% | 12% | -22% | 5% | -9%
Cc1ccc(NC(=O)c2ccc(=O)[nH]n2)cc1S(=O)(=O)Nc1ccccc1Cl | 5% | 254% | 0% | -20% | 11% | 10%
O=C(O)C(Cc1ccccc1)N1C(=O)/C(=C/C=C/c2ccco2)SC1=S (centres undefined) | -27% | 5.6µM* | 89µM* | u | 0% | 14%
Cc1ccc(C(=O)N2CCC(c3nn(-c4ccc(F)cc4)c(=O)[nH]3)CC2)cc1 | x | -14% | x | x | x | x
COc1ccc(C(NC(=O)/C=C\c2ccco2)c2ccc(OC)c(OC)c2)cc1 (centres undefined) | -5% | 32µM* | -17% | 2% | 12% | 12%
Cc1ccc(CNC(=O)CC(C)S(=O)(=O)c2ccc3c(c2)CCN3C(=O)C2CC2)cc1 (centres undefined) | x | -3% | x | x | x | x
COc1ccc(C(=O)/C=C/c2ccc(N(C)C)cc2)c(OC)c1 | 57% | 0% | 17% | 22µM* | -26% | 100µM*
CCc1nnc(NC(=O)c2cc(-c3ccc(C)o3)nc3ccccc23)s1 | -6% | 6.3µM* | u | 5% | -1% | -7%
CCN(C(=S)Nc1cccc(C)c1)c1ccccc1 | 1% | -23% | -26% | -17% | 6% | -6%
CN1CCN(C(=O)c2cc3c(c(-c4cccc(Br)c4)n2)[C@@H](CCO)N(S(=O)C(C)(C)C)C3)CC1 (some centres undefined) | u | u | -29% | x | -19% | -5%
Cc1c(C#N)c(N)nc2c3c(sc12)NC(=O)CC3c1c(F)cccc1Cl (centres undefined) | x | 13% | x | x | x | x
C[C@H]1CN([C@@H](C)CO)C(=O)c2cc(C#CCC3CCCC3)cnc2O[C@@H]1CN(C)C(=O)CC1CC1 | -1% | 45µM* | -3% | -23% | -10% | -16%
CCOc1ccc(C2CC(c3ccccc3NS(C)(=O)=O)=NN2C(=O)CC)cc1 (centres undefined) | x | 12% | x | x | x | x
CCOc1ccc(CSCCNC(=S)Nc2ccccc2)cc1 | 1% | 45µM* | -3% | -12% | 2% | 7%
CCCn1c(=O)[nH]c(=O)c2c3c(cnc21)C(=O)CC(c1ccccc1)C3 (centres undefined) | x | 16% | x | x | x | x
Cc1cc2ccccn2c1C(=O)c1ccc(Cl)c([N+](=O)[O-])c1 | 11µM* | -11% | -10% | -2% | 3% | 4%
COC(=O)CN1C(=S)N(c2ccc(OC)cc2)C(=O)/C1=C/c1ccc(N2CCOCC2)cc1 | 58% | -16% | 31% | 28µM* | u | u
CC1CCCCC1NC(=O)c1cc2c(Cl)nc3ccccc3c2s1 (centres undefined) | x | -11% | x | x | x | x
Oc1ccc(-n2nnnc2SCc2ncc(-c3ccc(Cl)cc3)o2)cc1 | x | 32µM* | x | x | x | x
N#Cc1c(N)n[nH]c1CCCNC(=O)c1ccc(-c2ccccc2)cc1 | x | 19% | x | x | x | x
Nc1ncc(Br)cc1S(=O)(=O)Nc1cc(C(F)(F)F)cc(C(F)(F)F)c1 | 16µM* | u | u | -22% | -13% | -23%
Cc1noc(-c2ccc3c(c2)OCO3)c1C(=O)NCCSCc1ccccc1 | x | 20µM* | x | x | x | x
O=C(CCCSc1ccccc1)Nc1nc(-c2ccco2)c(-c2ccco2)s1 | -6% | 16µM* | 12% | -19% | 3% | 6%
COc1ccc(C(=O)O)cc1C12CC3CC(CC(C3)C1)C2 | x | 2% | x | x | x | x
O=C(Nc1ccccc1Cl)C(Cl)C(=O)c1ccccc1 (centres undefined) | -8% | 20µM* | -24% | -24% | 16% | 3%
SMILES | EPAC2 antag | 12-LOX inh | EPAC1 antag | USP1-UAF1 inh | EPAC2 ag | EPAC1 agonist
CCCCCOc1ccc2oc(=O)c3c(c2c1)CCCN3C(=O)CN1CCCC(C(=O)OCC)C1 (centres undefined) | -16% | 10% | -21% | -12% | -8% | -4%
COc1ccc(-n2nc(C3CCCN(C(=O)C4CC4)C3)[nH]c2=O)cc1 (centres undefined) | x | 18µM* | x | x | x | x
C/C(=N\Nc1c(Cl)cc(Cl)cc1Cl)c1ccc(Cl)cc1Cl | x | -17% | x | x | x | x
Cc1c(C(=O)c2ccccc2)oc2cc(NC(=O)c3cccnc3)ccc12 | x | -18% | x | x | x | x
Cn1ccnc1SCC(=O)NC1(C#N)CCCCCC1 | x | 9% | x | x | x | x
Cc1ccc(-c2cc(C(=O)NCc3ccco3)c3ccccc3n2)o1 | 0% | -71% | u | -10% | -4% | -3%
